Molecules are shown by their SMILES. “And” between values parts separate entries of the source, which are not always exact repeats. Identical values can stand only once. Inconclusive results are not listed. Values without a mark were called inactive. The source made the active and inactive calls. Calls follow the shape of the dose curve; as a rule, active = well fitted cell-killing curve with a large enough effect in the repeat runs; inconclusive = weak or mixed curves, or effect the other way; inactive = flat fitted curve, though single readings scatter.

Assay [1] can be described thus: cAMP Responsive Elements (CRE) small molecule antagonists, cell-based qHTS assay: qHTS cell viability counter screen (AID 2060913). Also: nearly all actives have a fitted effect of over 40% in size. The method in brief:
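CRE-bla HEK293T cells were seeded in assay medium with 10% dialyzed FBS, incubated 18 hrs at 37 C, then exposed to compounds plus 0.25 uM final NKH477 for 3 hrs. Viability was read by CellTiter-Glo luminescence after 30 min, in the same wells.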
On the technique in general: qHTS replaces the single test concentration by a dilution series.

Assay [2] in a line: cAMP Responsive Elements (CRE) small molecule agonists, cell-based qHTS assay: qHTS cell viability counter screen (AID 2060914). Also: nearly all actives have a fitted effect of over 50% in size. The method in brief:
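In the same wells as the reporter read, viability of CRE-bla HEK 293T cells was quantified by CellTiter-Glo luminescence after a 3 h compound exposure.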
% is scaled to controls: 0 for no effect and ±100 for the full control effect; potency is read from the fitted curve at half-maximal effect.

For `[CH3][Sn]([CH3])([Cl])[Cl]`, the Potency entry in assay [1] and in assay [2] was “inactive” each time.

As for `CCCCCC[n+]1ccccc1`, the Potency entry in assay [1] and in assay [2] was “inactive” throughout.

`Cc1ccc(N)c(N)c1`: the Potency entry in assay [1] and in assay [2] was “inactive” in each case.

Turning to `CC(=O)NNc1ccccc1`, the Potency entry in assay [1] and in assay [2] was “inactive” in each case.

As for `Oc1ccc(Cl)cc1`, the Potency entry in assay [1] and in assay [2] was “inactive” each time.

`O=C(O)C(Br)(Br)Br`: the Potency entry in assay [1] and in assay [2] was “inactive” each time.

Take `COC(N)=O`: the Potency entry in assay [1] and in assay [2] was “inactive” in each case.

`CCOc1cc(Oc2ccc(C(F)(F)F)cc2Cl)ccc1[N+](=O)[O-]`: the Potency entry in assay [1] and in assay [2] was “inactive” throughout.

Regarding `CCN1CCCC1CNC(=O)C(O)(c1ccccc1)c1ccccc1` (stereo not given), the Potency result in assay [1] and in assay [2] was “inactive” throughout.

Consider `CN1C(=O)COc2c(C(=O)NC3CN4CCC3CC4)cc(Cl)cc21` (stereo not given), for which the Potency entry in assay [1] and in assay [2] was “inactive” throughout.

As for `C1CN2CCC1CC2`, the Potency entry in assay [1] and in assay [2] was “inactive” each time.

Regarding `CSSC`, the Potency entry in assay [1] and in assay [2] was “inactive” throughout.

In the case of `O=P1(NCCCl)OCCCN1CCCl` (stereo not given), the Potency entry in assay [1] and in assay [2] was “inactive” throughout.

Consider `CCCC1COC(Cn2cncn2)(c2ccc(Cl)cc2Cl)O1` (stereo not given), for which the Potency entry in assay [1] and in assay [2] was “inactive” throughout.

In the case of `CCN(CC)CCN1C(=O)CN=C(c2ccccc2F)c2cc(Cl)ccc21`, the Potency result in assay [1] and in assay [2] was “inactive” throughout.

Consider `Cc1ccc2ccccc2c1`, for which the Potency result in assay [1] and in assay [2] was “inactive” throughout.

In the case of `NC(=O)C(Cl)(Cl)Cl`, the Potency entry in assay [1] and in assay [2] was “inactive” in each case.

Take `C1CCNCC1`: the Potency entry in assay [1] and in assay [2] was “inactive” in each case.

Turning to `O=C(Nc1ccccc1)c1ccccc1I`, the Potency entry in assay [1] and in assay [2] was “inactive” in each case.

On to `CCO[C@H]1O[C@@H]2OC3(C)CC[C@H]4[C@H](C)CC[C@@H]([C@H]1C)[C@@]24OO3`, for which the Potency result in assay [1] and in assay [2] was “inactive” in each case.

As to `Oc1ccccc1Br`, the Potency entry in assay [1] and in assay [2] was “inactive” each time.

With `CNC(=O)Oc1cc(C)cc(C(C)C)c1`, the Potency entry in assay [1] and in assay [2] was “inactive” in each case.

On to `C=CC(C)(CCC=C(C)C)OC(=O)c1ccccc1N` (stereo not given), for which the Potency entry in assay [1] and in assay [2] was “inactive” throughout.

On to `CCC(C)(C)c1ccc(O)cc1`, for which the Potency result in assay [1] and in assay [2] was “inactive” throughout.

Consider `CC(C)(OOC(C)(C)c1ccccc1)c1ccccc1`, for which the Potency result in assay [1] and in assay [2] was “inactive” throughout.

For `ClCC(Cl)(Cl)Cl`, the Potency entry in assay [1] and in assay [2] was “inactive” throughout.

With `Clc1ccccc1`, the Potency entry in assay [1] and in assay [2] was “inactive” in each case.

In the case of `Cc1cc(OC(=O)N(C)C)nn1C(=O)N(C)C`, the Potency entry in assay [1] and in assay [2] was “inactive” throughout.

Consider `CCN(CC)CCc1c[nH]c2ccccc12`, for which the Potency result in assay [1] and in assay [2] was “inactive” each time.

As for `C=C(C)[C@@H]1CC=C(C=O)CC1`, the Potency result in assay [1] and in assay [2] was “inactive” each time.

`O=[N+]([O-])c1cccc2ccccc12`: the Potency entry in assay [1] and in assay [2] was “inactive” throughout.

Consider `O=[N+]([O-])/N=C1\NCCN1Cc1ccc(Cl)nc1`, for which the Potency entry in assay [1] and in assay [2] was “inactive” each time.

Turning to `CC(C)OC(=O)Cc1ccccc1`, the Potency result in assay [1] and in assay [2] was “inactive” in each case.

As to `CN1C(=O)CCS(=O)(=O)C1c1ccc(Cl)cc1` (stereo not given), the Potency entry in assay [1] and in assay [2] was “inactive” throughout.

Take `c1ccoc1`: the Potency entry in assay [1] and in assay [2] was “inactive” in each case.

In the case of `OC(Cc1ccccc1Cl)(Cn1[nH]cnc1=S)C1(Cl)CC1` (stereo not given), the Potency result in assay [1] and in assay [2] was “inactive” in each case.

Consider `[CH3][Hg][Cl]`, for which the Potency entry in assay [1] and in assay [2] was “inactive” each time.

As to `COC(=O)c1cncn1C(C)c1ccccc1` (stereo not given), the Potency entry in assay [1] and in assay [2] was “inactive” throughout.

For `CO[C@@H]1[C@H](OC(=O)NC(=O)CCl)CC[C@]2(CO2)[C@H]1[C@@]1(C)O[C@@H]1CC=C(C)C`, the viability change, negative = cytotoxic in assay [1] was 9.39% [at 18.9 µM]. Also, in assay [2], the activity change, negative = cytotoxicity was 13.5% [at 18.9 µM].

In the case of `C1CS1`, the Potency entry in assay [1] and in assay [2] was “inactive” throughout.

As for `C=CC(Cl)CCl` (stereo not given), the Potency result in assay [1] and in assay [2] was “inactive” in each case.

As for `COC(=O)COc1ccc(Cl)cc1Cl`, the Potency entry in assay [1] and in assay [2] was “inactive” each time.

For the compound `CC(C)(C)C(=O)Cl`, the Potency entry in assay [1] and in assay [2] was “inactive” in each case.

Take `Clc1ccccc1Cl`: the Potency entry in assay [1] and in assay [2] was “inactive” throughout.

`CCCCCCCC[N+](C)(CCCCCCCC)CCCCCCCC`: the Potency in assay [1] was 8.62 µM (active) and 48.6 µM (active); in assay [2] it was 19.3 µM (active) and 30.6 µM (active).

Take `C[C@H]1CNCCc2ccc(Cl)cc21`: the Potency result in assay [1] and in assay [2] was “inactive” throughout.

Consider `COc1cc(Cl)c(OC)cc1Cl`, for which the Potency result in assay [1] and in assay [2] was “inactive” in each case.

Turning to `C=CC(=O)NCNC(=O)C=C`, the Potency result in assay [1] and in assay [2] was “inactive” each time.

As for `COP(=O)(CCC(=O)NCO)OC`, the Potency result in assay [1] and in assay [2] was “inactive” in each case.

Turning to `COC12CC[C@@]3(C[C@@H]1C(C)(O)C(C)(C)C)[C@H]1Cc4ccc(O)c5c4[C@@]3(CCN1CC1CC1)[C@H]2O5` (stereo not given in full), the Potency in assay [1] was 60.7 µM (active). In assay [2], the Potency entry is “inactive”.

For `COCCC#N`, the Potency result in assay [1] and in assay [2] was “inactive” in each case.

Take `COCC(=O)N(c1c(C)cccc1C)C(C)C(=O)OC` (stereo not given): the Potency result in assay [1] and in assay [2] was “inactive” each time.

For the compound `CC(C)CP(=S)(S)CC(C)C`, the Potency entry in assay [1] and in assay [2] was “inactive” throughout.

Consider `CN(C)c1ccc(N=Nc2ccccc2)cc1`, for which the Potency entry in assay [1] and in assay [2] was “inactive” throughout.

Take `Cc1ccc2c(c1)C1CN(C)CCC1N2` (stereo not given): in assay [1], the viability change, negative = cytotoxic is -0.367% [at 18.9 µM]. For the same compound, the activity change, negative = cytotoxicity in assay [2] is -0.524% [at 18.9 µM].

Regarding `C=CC[C@]1(O)CC[C@H]2[C@@H]3CCC4=CC(=O)CCC4=C3C=C[C@@]21C`, the Potency entry in assay [1] and in assay [2] was “inactive” each time.

Regarding `O=[N+]([O-])c1cc(Cl)c(Cl)cc1Cl`, the Potency entry in assay [1] and in assay [2] was “inactive” throughout.

For `CC1(C)CN=C(NN=C(/C=C/c2ccc(C(F)(F)F)cc2)/C=C/c2ccc(C(F)(F)F)cc2)NC1`, the Potency result in assay [1] and in assay [2] was “inactive” each time.

As to `CC(C)CCCCCCCOP(=O)(Oc1ccccc1)Oc1ccccc1`, the Potency result in assay [1] and in assay [2] was “inactive” throughout.

Turning to `N#CC(O)c1ccccc1` (stereo not given), the Potency entry in assay [1] and in assay [2] was “inactive” throughout.

(Values after PubChem BioAssay (Tox21).)
